Results: publication PMC4336329 (PLoS ONE, 2015)
The campaign covered roughly 310,000 compounds. About 14,000 (4.5%) showed an effect of 50% or more. The effect is printed as a negative number. Many of the other results were omitted from the sample, so strong results are more common in it than they were.

molecular target: human ether-à-go-go-related gene (hERG) potassium channel (human, UniProt Q12809); test: primary screen, population patch clamp on CHO cells stably expressing hERG; higher = less effect of the substance
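Further: peak tail current of the secondary pulse compared with the same well before compound.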

human ether-à-go-go-related gene (hERG) potassium channel, sequence (Q12809 whole entry, looked up): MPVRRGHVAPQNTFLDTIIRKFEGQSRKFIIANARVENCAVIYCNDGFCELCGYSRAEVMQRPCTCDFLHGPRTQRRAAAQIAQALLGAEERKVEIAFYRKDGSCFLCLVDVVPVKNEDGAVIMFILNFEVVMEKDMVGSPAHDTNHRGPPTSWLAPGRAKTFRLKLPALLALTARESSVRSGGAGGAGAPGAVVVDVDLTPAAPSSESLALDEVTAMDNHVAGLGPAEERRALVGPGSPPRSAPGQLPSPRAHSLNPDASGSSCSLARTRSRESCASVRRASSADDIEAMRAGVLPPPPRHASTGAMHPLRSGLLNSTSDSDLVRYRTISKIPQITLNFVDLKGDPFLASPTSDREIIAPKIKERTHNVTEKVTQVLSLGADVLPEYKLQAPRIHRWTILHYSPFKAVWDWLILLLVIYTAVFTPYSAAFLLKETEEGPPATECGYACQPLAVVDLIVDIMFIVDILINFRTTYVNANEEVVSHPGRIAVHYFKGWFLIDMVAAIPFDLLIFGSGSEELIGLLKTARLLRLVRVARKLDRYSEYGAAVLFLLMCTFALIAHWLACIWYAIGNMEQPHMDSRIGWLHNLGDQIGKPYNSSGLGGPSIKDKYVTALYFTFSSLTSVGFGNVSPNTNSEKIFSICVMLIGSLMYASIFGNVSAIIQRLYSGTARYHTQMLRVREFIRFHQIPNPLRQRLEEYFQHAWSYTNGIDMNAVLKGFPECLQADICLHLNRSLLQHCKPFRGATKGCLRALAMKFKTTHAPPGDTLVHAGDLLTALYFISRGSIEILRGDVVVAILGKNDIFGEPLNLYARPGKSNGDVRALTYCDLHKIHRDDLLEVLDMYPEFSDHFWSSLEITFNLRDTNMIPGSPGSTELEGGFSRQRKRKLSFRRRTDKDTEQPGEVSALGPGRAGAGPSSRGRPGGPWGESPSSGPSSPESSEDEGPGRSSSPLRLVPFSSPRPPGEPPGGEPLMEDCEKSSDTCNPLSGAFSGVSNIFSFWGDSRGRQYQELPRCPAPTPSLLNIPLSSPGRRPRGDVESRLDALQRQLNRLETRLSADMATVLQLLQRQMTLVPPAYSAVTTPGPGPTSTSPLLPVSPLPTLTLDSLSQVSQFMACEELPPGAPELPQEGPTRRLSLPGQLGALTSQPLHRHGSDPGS

| SMILES | hERG current change (%, negative = inhibition) at 10uM |
| --- | --- |
| COc1cc(CN2CCCC(C(=O)c3ccccc3SC)C2)cc(OC)c1 (stereo not drawn) | -74.4% |
| Cc1nnc2ccc(-c3cccc(NC(=O)Cc4cccs4)c3)nn12 | -25.9% |
| Cc1cc(C(=O)N/N=C/c2ccc(-c3cccc(Br)c3)o2)n[nH]1 | 12.4% |
| COc1cnc(SCc2c(Cl)cccc2Cl)nc1Cl | -1.4% |
| Cn1c(/C=C/c2ccccc2[N+](=O)[O-])nc2ccccc2c1=O | 5% |
| CN1CCc2c(sc(NC(=O)c3ccc(C(=O)c4ccccc4)cc3)c2C(N)=O)C1.Cl | 11.5% |
| O=C(NCc1ccc(Cl)cc1)c1cccc(S(=O)(=O)N2CCCC2)c1 | -30.9% |
| CC[C@H]1CN(C)C[C@@]2(C(=O)OC)Cc3c([nH]c4ccccc34)C(=O)C[C@@H]12 | 9.71% |
| Cc1csc(C(C#N)C(=O)c2cc3ccccc3o2)n1 (stereo not drawn) | -7.89% |
| COC(=O)C1Cc2ccccc2CN1S(=O)(=O)c1ccc(C)cc1 (stereo not drawn) | 1.57% |
| COc1ccc(-c2cc(C3CCNCC3)[nH]n2)cc1 | 18.7% |
| CCCC[C@@H](CNC)NC[C@H](Cc1ccc(O)cc1)NCCc1ccc(OCC)cc1 | -53.7% |
| Cc1ccc(OCC(=O)OC(C)CN2CCCCC2)cc1.Cl (stereo not drawn) | 12.2% |
| CCC(N=c1cc(-c2ccc(OC)c(OC)c2)oc2ccc(C)cc12)C(=O)O (stereo not drawn) | -20.7% |
| COc1ccc(CN2CCCC(C(=O)c3ccc(Cl)cc3)C2)c(OC)c1 (stereo not drawn) | -75.2% |
| CCOC(=O)c1[nH]c(C)c(C(=O)OCCOc2cccc(C)c2)c1C | 5.99% |
| NC(=O)CNC(=O)C1CCN(S(=O)(=O)c2ccc(-n3cnnn3)cc2)CC1 | -41.4% |
| O=C(CCc1ccccc1)N1CCCC1 | 8.96% |
| Cn1c(=O)c2c(nc(SCCN3CCOCC3)n2Cc2ccccc2Cl)n(C)c1=O | -36.8% |
| COc1ccc(S(=O)(=O)N2CCCC2)cc1C(=O)O | 30.4% |
| COc1ccc(-c2nnnn2C(C)C)cc1 | -0.893% |

| SMILES | hERG current change (%, negative = inhibition) at 10uM |
| --- | --- |
| CCN1CCN(CCCNC(=O)c2csc3c2CCCCC3)CC1 | -7.21% |
| N#CCc1cc2ccc3cccc4ccc(c1)c2c34 | 16.2% |
| Cc1ccccc1CN(C)CC(=O)NC(C)CCc1ccccc1 (stereo not drawn) | -17.2% |
| CCN1/C(=C/c2ccc3cccc(C)c3[n+]2CC)Sc2ccccc21.[I-] | -75% |
| CCOC(=O)CSc1ncc(-c2cccc(Cl)c2)cn1 | -17.4% |
| CCn1nc(C)c(CN2CCc3c([nH]c4ccccc34)C2c2ccc(F)c(OC)c2)c1C (stereo not drawn) | -48.2% |
| OCCC1CN(CCCc2ccccc2)CCN1Cc1ccc(F)cc1 (stereo not drawn) | -66.6% |
| Cc1cc(C)cc(NC(=O)N2CCCC2C(=O)Nc2ccc(-n3cnnn3)c(C)c2)c1 (stereo not drawn) | -12.3% |
| COc1cccc(C(=O)N2CCN(Cc3cccc(F)c3)CC2)c1.O=C(O)C(=O)O | -7.48% |
| CCn1c(SCC(=O)OC)nnc1C1CCCCC1 | 6.57% |
| COc1ccc(-c2cn3c(C)c(C(=O)NC(C)C)sc3n2)cc1 | 6.65% |
| CC1CCCCC1NC(=O)Cn1c(CN2CCCCC2)nc2ccccc2c1=O (stereo not drawn) | -24.6% |
| COc1ccc(-c2nc(CN3CCC(C(=O)NC4CCN(Cc5ccccc5)CC4)CC3)c(C)o2)cc1OC | 1.67% |
| O=C(c1ccc2c(c1)OCO2)N1CCOCC1 | 17.5% |
| CN1C[C@@H]2C(c3ccc(C(F)(F)F)cc3)C3(c4cccnc4)CC2(C3)[C@H]1c1ccccc1 (stereo partly drawn) | -60% |
| OCCC1CN(Cc2ccc3nonc3c2)CCN1Cc1ccsc1 (stereo not drawn) | -66.1% |
| O=C(Nc1ccccc1N1CCN(C(=O)c2ccc(Cl)cc2)CC1)c1ccc2c(c1)OCO2 | -46.8% |
| O=C(O)CN(Cc1ccccc1)S(=O)(=O)c1ccc(F)cc1 | 2.09% |
| CC(=O)NCCC(=O)N1CCc2c([nH]c3ccccc23)C1c1cccc(C)c1 (stereo not drawn) | -14.3% |
| Cc1cc2c(=O)n(CC(=O)N3CCN(c4ccc(F)cc4)CC3)cnc2s1 | -12.4% |
| O=C(Nc1ncc(Cc2cccc(Cl)c2)s1)c1ccc([N+](=O)[O-])cc1 | 10.6% |
